HepG2 viability: counter-screen for TGF-b inhibitors: cytotoxicity in HepG2 cells; hit rate 0.76% among 410,000; HepG2 CAGA-GFP viability, ATP luminescence, 18 h; AID 588856; Potency, µM (highest dose often 46.1 µM), inactives show at the top dose activity change, negative = cytotoxicity, actives largely listed as cytotoxic; also: potency is read from the fitted curve at half-maximal effect
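CellTiter-Glo luminescence gave cytotoxicity after 18 hours at 37 degrees C. The cells were HepG2 CAGA-GFP in 1% FBS DMEM, stimulated with 500 pg/mL TGF-beta after compound addition. %Activity was normalised to no-cell wells (complete cell-killing) and DMSO (no toxicity), and curves were fitted and classified.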
TDP1 inh: blocks human tyrosyl-DNA phosphodiesterase 1; Potency, µM (top dose mostly 130 µM), inactives show top-dose activity change, negative = inhibition, actives largely listed as inhibitors; Q9NUW8; recombinant TDP1, AlphaScreen DNA substrate cleavage; hit rate 0.28% among 350,000; AID 485290; also: potency is read from the fitted curve at half-maximal effect; % is scaled to controls: 0 for no effect and ±100 for the full control effect; nearly all actives have a fitted effect of over 40% in size
Target sequence (Q9NUW8 whole entry, looked up): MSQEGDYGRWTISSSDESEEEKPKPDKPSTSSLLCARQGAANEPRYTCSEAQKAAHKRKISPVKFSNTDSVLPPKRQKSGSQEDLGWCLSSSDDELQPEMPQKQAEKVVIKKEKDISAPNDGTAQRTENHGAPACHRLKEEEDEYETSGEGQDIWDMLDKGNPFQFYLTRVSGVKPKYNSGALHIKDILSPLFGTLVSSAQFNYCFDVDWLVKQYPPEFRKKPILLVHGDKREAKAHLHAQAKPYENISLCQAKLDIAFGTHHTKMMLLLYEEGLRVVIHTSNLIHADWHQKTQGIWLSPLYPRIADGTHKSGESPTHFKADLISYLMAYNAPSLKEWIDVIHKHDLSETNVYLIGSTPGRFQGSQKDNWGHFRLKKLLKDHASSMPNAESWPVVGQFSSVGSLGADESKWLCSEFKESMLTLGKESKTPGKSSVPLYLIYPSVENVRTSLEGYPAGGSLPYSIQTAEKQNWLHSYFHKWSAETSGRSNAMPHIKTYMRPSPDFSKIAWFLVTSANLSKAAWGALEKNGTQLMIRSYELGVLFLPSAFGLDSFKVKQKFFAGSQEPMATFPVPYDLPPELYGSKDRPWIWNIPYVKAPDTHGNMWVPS
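Here, a 5' biotin and 3' phosphotyrosine-FITC DNA oligonucleotide reports Tdp1 activity: intact substrate bridges AlphaScreen beads, while cleavage leaves a 3' phosphate and drops signal. All incubations at room temperature.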
TDP1 cell CPT: growth inhibition of DT40 Tdp1-/-;hTDP1 cells with camptothecin (screen for TDP1 inhibitors). hit rate 12% among 420,000. Potency, µM (highest dose often 46.2 µM), for the others: top-dose activity change, negative = growth inhibition, most hits filed as inhibitors. chicken DT40 Tdp1-/-;hTDP1 cells + 20 nM CPT, ATP luminescence, 48 h; also: potency is read from the fitted curve at half-maximal effect; % is scaled to controls: 0 for no effect and ±100 for the full control effect; nearly all actives have a fitted effect of over 55% in size
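Chicken DT40 Tdp1-/- cells stably complemented with human TDP1 were seeded at 400 cells/well in medium containing 20 nM camptothecin, exposed to pin-transferred compounds, and grown at 37 °C for at least 48 hr. Viability was read as ATP luminescence.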
TGFb inhibitor: TGF-b pathway inhibition; HepG2 CAGA-GFP TGF-b/SMAD3 reporter, GFP fluorescence, 18 h; TGF-beta stimulated, 500 pg/mL final; Potency, µM (top dose mostly 46.1 µM), for inactives: at the highest dose activity, negative = inhibition, actives largely listed as inhibitors; hit rate 1.2% among 410,000; also: potency is read from the fitted curve at half-maximal effect; % is scaled to controls: 0 for no effect and ±100 for the full control effect; nearly all actives have a fitted effect of over 65% in size
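Inhibition was scored as loss of TGF-beta-induced (500 pg/mL final, 18 hours, 37 degrees C) GFP in HEPG2 cells carrying a CAGA-GFP reporter, in DMEM with 1% FBS. Well GFP was summed per cell; Activity was normalised to unstimulated and stimulated DMSO wells, then concentration-response fitting.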
IL1B secr inh: blocks inflammasome-driven IL-1 beta release. activity change, % at 57.5 µM. hit rate 4.7% among 360,000. THP-1 LPS/ATP IL-1B secretion, AlphaLISA, 16 h; hits give low values; in the data active = activity change below about -50%; inconclusive = mostly about -30% to -49%; also: % is scaled to controls: 0 for no effect and ±100 for the full control effect
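THP-1 cells pretreated 1 hr with compounds (up to 57.5 uM final), then stimulated with LPS (250 ng/mL final) plus ATP (1.25 mM final); secreted IL-1B measured by AlphaLISA after 16 hr, decreased signal indicating inhibition.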
DT40 TDP1 no CPT: qHTS for Inhibitors of human tyrosyl-DNA phosphodiesterase 1 (TDP1): qHTS in cells in absence of CPT | DT40 Tdp1-/- hTDP1 cells, no CPT, ATP luminescence, 48 h | Potency, µM (top dose mostly 46.2 µM), without a hit: at the highest dose activity change, negative = growth inhibition, actives largely listed as inhibitors | hit rate 15% among 420,000; also: potency is read from the fitted curve at half-maximal effect; % is scaled to controls: 0 for no effect and ±100 for the full control effect; nearly all actives have a fitted effect of over 55% in size
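Seeded 400 DT40-hTDP1 cells/well (vehicle DMSO, no 20 nM CPT); pinned compounds; ≥48 hr at 37 °C; CellTiter-Glo luminescence as viability measure.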
* = called active by the depositor; ? = inconclusive; · = no result given; [ ] = remark or other dose. Shown are actives, neighbours in structure and some others; about 19% of the full set was active somewhere. Unless noted, calls follow the shape of the dose curve; as a rule, active = well fitted curve in the direction sought with a large enough effect; inconclusive = small, poorly fitted or top-dose-only effect, or another doubt; inactive = no such curve, though single readings can be large; an effect the other way counts as inactive or inconclusive.

SMILES	HepG2 viability	TDP1 inh	TDP1 cell CPT	TGFb inhibitor	IL1B secr inh	DT40 TDP1 no CPT
O=C(C[C@H]1C/C=C/CC[C@H](Cc2ccc(F)cc2)C(=O)O[C@H](c2ccccc2)CNC1=O)NCCO	-42.7%	-0.6%	?	-1.0%	9.4	?
CCCc1cc(C(=O)Nc2cccc(Cl)c2)no1	-22.0%	-5.4%	0.3%	-20.0%	-13.2	7.9%
COc1ccc(NC(=O)Nc2ccc3nccnc3c2)cc1	-14.1%	4.2%	25.9µM*	-2.8%	-29.6	20.6µM*
COc1ccc([C@H]2C[C@H](n3cc(-c4ccc(F)cc4)nn3)[C@@H](O)CN2CC2CCCCC2)cc1	-7.6%	·	?	?	-10.2	?
O=C(c1cccc(Cl)c1)N(Cc1ccco1)Cc1ccccc1Cl	-39.5%	6.1%	?	·	·	-79.7%
COc1cc(OC)c(OC)cc1CNc1sc2c(c1C(=O)Nc1ccccc1OC)CCC2	-8.9%	7.6%	20.6µM*	6.4%	·	20.6µM*
N#Cc1nc(COc2ccccc2F)oc1NCCc1ccccc1	-7.4%	10.3%	-5.3%	1.4%	-76.6*	-19.0%
CC(=O)c1ccccc1N(C(=O)c1ccco1)C(C(=O)NC1CCCC1)c1ccc(N2CCOCC2)cc1 (stereo unspecified)	4.2%	3.6%	-13.2%	-1.4%	8.3	-13.4%
O=C(NC1CC1)c1ccc(CSCc2ccc(Cl)cc2)o1	-36.3%	·	?	-21.8%	-14.6	20.6µM*
CCN(CC)C1CCN(C(=O)c2cnn(-c3nccc(-c4ccccc4OC)n3)c2-c2ccco2)C1 (stereo unspecified)	·	·	-1.9%[9.04 µM]	·	·	-24.6%
COc1ccc(C2c3c(N)nc(CCc4ccccc4)nc3Oc3ccc4ccccc4c32)cc1OC (stereo unspecified)	·	-4.0%	·	·	·	·
COc1ccc(OC)c(CNC(=O)CSc2c3c(nc4cc(Cl)ccc24)CCCC3)c1	-33.4%	6.4%	16.4µM*	?	·	23.1µM*
O=C(CSc1nc(O)cc(=O)n1-c1ccccc1)Nc1nc2ccccc2s1	2.0%	·	14.0%	-8.1%	13.3	2.0%
O=C(Cc1ccccc1)N/N=C/c1cc2c(cc1Cl)OCO2	0.2%	2.6%	?	?	5.9	29.1µM*
CCN(Cc1nc2ccccc2c(=O)[nH]1)Cc1nc2cc(OC)c(OC)cc2c(=O)[nH]1	-3.2%	10.3%	-6.6%	0.0%	-21.2	?
CCOC(=O)c1cnc(NCc2ccccc2OC)c2ccccc12	-12.5%	-10.8%	?	-25.5%	·	?
COc1cc(/C=C2\CC(C(C)(C)C)C/C(=C\c3cc(OC)c(OC)c(OC)c3)C2=O)cc(OC)c1OC (stereo unspecified)	-70.8%	·	14.6µM*	11.2µM*	-97.8*	9.2µM*
CCOC(=O)C1CCCN(C(=O)c2ccc(S(=O)(=O)NCc3ccco3)cc2)C1 (stereo unspecified)	-7.9%	-6.4%[0.505 µM]	?	-2.6%	4.9	-28.9%
Cc1ccc2cccc(OC(=O)c3c(F)cccc3Cl)c2n1	-7.4%	·	0.2%	-27.1%	33.3	-14.0%
Cc1ccccc1CC1(CO)CCCN(C(=O)c2ccoc2)C1 (stereo unspecified)	4.1%	·	?	5.5%	18.0	?
O=C(N/N=C/c1cc(Br)c(O)c(Br)c1)c1cc2c(ccc3ccccc32)o1	-22.5%	-20.3%	13µM*	-24.9%	-22.9	?
Cc1ncc2c(c1CNC(=O)c1ccccc1F)CCN(C(=O)c1ccc3c(c1)OCCO3)C2	·	·	0.058µM*	·	·	0.13µM*
CSc1ccc(/C=C(\C(=O)O)c2ccc(S(=O)(=O)N3CCCC3)s2)cc1	-3.8%	28.2µM*	4.4%	6.2%	9.3	11.1%
CCOc1ccc(N2CC(NC(=O)c3ccco3)CC2=O)cc1 (stereo unspecified)	-2.0%	0.0%	2.7%	18.4%	·	7.1%

Assay outcomes as filed in PubChem.
